From PubChem
C diff growth = C. difficile growth inhibitors, primary screen, HTS. Clostridium difficile clinical isolate growth, OD600, 24 h; active compounds read low. growth activity, negative = inhibition, % at 16 µg/mL (by protocol). actives 0.25% (n = 86,000). AID 1259249, 2017;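 active means mean growth activity at or below -80% and every replicate also at or below -80%; inconclusive means mean at or below -80% but some replicate above -80%; inactive means mean growth activity above -80%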
T cruzi growth-1 = T. cruzi intracellular proliferation inhibitors, primary screen, cell-based, beta-gal Tulahuen parasites, NIH3T3 host, luminescence | inhibition, % at 8.34 µM | actives 5.9% (n = 77,000) | T. cruzi beta-gal in NIH3T3, GalScreen luminescence, 90 h;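 active means mean inhibition above about 93%, with at least 55% of replicates each passing it, limit read from the data, passing the limit was not always enough; inconclusive means only one of those two conditions holds; inactive means neither condition holds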
Pf Dd2 inh = P. falciparum Dd2 growth inhibitors, primary screen, SYBR Green fluorescence, single dose replicates; actives 2.3% (n = 94,000); activity change, % at 10 µM; AID 1159554, 2015; 72 h; active compounds read low; in the data active means activity change below about -80%; inconclusive means no clear call, values can overlap the other calls
T cruzi growth-2 = T. cruzi intracellular proliferation inhibitors, confirmation, cell-based, NIH3T3 host, beta-gal parasite, luminescence, cherry-pick; shares compounds with T cruzi growth-1; T. cruzi beta-gal in NIH3T3, GalScreen luminescence, 90 h; inhibition, % at 8.35 µM; actives 72% (n = 5,600); AID 651739, 2012;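 active means mean replicate inhibition above about 95% and at least 55% of replicates individually reaching it, limit read from the data; inconclusive means only one of the two criteria is met; inactive means neither criterion is met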
T cruzi growth-3 = inhibitors of intracellular T. cruzi replication, confirmation, NIH3T3 host cells, beta-gal parasites, cherry-pick, set 2; shares compounds with T cruzi growth-1; T. cruzi beta-gal in NIH3T3, GalScreen luminescence, 90 h; inhibition, % at 2.09 µM; actives 21% (n = 5,600);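 active means mean inhibition above about 95%, with at least 55% of replicates also reaching it, limit read from the data; inconclusive means meets just one of the two conditions; inactive means meets neither condition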
3T3 cytotox = cytotoxicity in mouse NIH/3T3 fibroblasts, confirmation, cytotoxicity control for T. cruzi proliferation inhibitor project, cell-based, cherry-pick, single point | actives 14% (n = 5,600) | cytotoxicity (signal decrease), % at 8.35 µM | shares compounds with T cruzi growth-1 | NIH/3T3 viability, CellTiter-Glo ATP luminescence, 90 h | AID 651742, 2012;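 active means mean signal decrease across replicates above about 35% based on untreated-well scatter, with enough replicates individually passing, limit read from the data; inconclusive means no rule stated though some were filed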
NIH3T3 tox 2 = NIH/3T3 fibroblast cytotoxicity, confirmation, cytotoxicity control, cell-based, cherry-pick, single point, set 2 | AID 651744, 2012 | NIH/3T3 viability, CellTiter-Glo ATP luminescence, 90 h | shares compounds with T cruzi growth-1 | actives 56% (n = 5,600) | inhibition, % at 24.9 µM;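 active means mean loss of cell viability signal at or above a set limit, and enough replicates individually reaching it; inconclusive means meets only the mean limit or only the replicate share; inactive means meets neither condition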
Large screens that a line does not name were inactive (follow-up assays come after a bar, where shown). Rows were chosen to be rich in hits. Some 6.7% of all compounds tested hit in one or more screens of this group.

COc1ccc(S(=O)(=O)Nc2ccc3c(c2)CC(=O)N([C@H](C)CO)C[C@@H](C)[C@@H](CN(C)C(=O)NC(C)C)O3)cc1	none
C/C=C/c1ccc2c(c1)O[C@@H](CN(C)C(=O)Nc1ccc(F)cc1)[C@@H](C)CN([C@H](C)CO)S2(=O)=O	none
C[C@H]1CCCCO[C@@H](CN(C)C(=O)Nc2ccc(C(F)(F)F)cc2)[C@@H](C)CN([C@@H](C)CO)C(=O)c2cc(NS(=O)(=O)c3ccccc3)ccc2O1	T cruzi growth-1 inconclusive | T cruzi growth-2 inconclusive | T cruzi growth-3 106.9 | 3T3 cytotox inactive | NIH3T3 tox 2 inactive
COc1ccc(-c2ccc([C@@H]3[C@@H](CO)N4CCCCN(C(=O)c5ccc(F)cc5)C[C@H]34)cc2)cc1	T cruzi growth-1 122.8 | T cruzi growth-2 inconclusive | T cruzi growth-3 inactive | 3T3 cytotox inactive | NIH3T3 tox 2 56.9
Cc1noc(C)c1NC(=O)N(C)C[C@@H]1OCCCC[C@@H](C)Oc2ccc(NC(=O)Nc3ccc(F)cc3)cc2C(=O)N([C@@H](C)CO)C[C@H]1C	none
C[C@@H]1CN([C@H](C)CO)C(=O)c2cc(NC(=O)Nc3ccccc3)ccc2O[C@@H]1CN(C)S(=O)(=O)c1cn(C)cn1	none
C[C@@H]1CN([C@H](C)CO)S(=O)(=O)c2ccc(C#CC3CC3)cc2O[C@H]1CN(C)C(=O)Nc1cc(F)ccc1F	none (no result: C diff growth)
OC[C@@H]1[C@H](c2ccc(C#Cc3ccccc3F)cc2)[C@@H]2CN(Cc3cncnc3)CCCCN12	T cruzi growth-1 106.7 | T cruzi growth-2 107.3 | T cruzi growth-3 inactive | 3T3 cytotox 47.4 | NIH3T3 tox 2 103.7
CO[C@H](CN(C)S(=O)(=O)c1cccc(Cl)c1)[C@H](C)CN([C@@H](C)CO)S(=O)(=O)c1ccc(Cl)cc1	none (no result: C diff growth)
C[C@H]1CN([C@@H](C)CO)C(=O)c2cccc(NC(=O)NC3CCCCC3)c2O[C@H]1CN(C)Cc1ccc(C(=O)O)cc1	none
Cc1ccc(S(=O)(=O)N(C)C[C@@H]2OCCCC[C@@H](C)Oc3ccc(NC(=O)Nc4ccc(F)cc4)cc3C(=O)N([C@H](C)CO)C[C@H]2C)cc1	T cruzi growth-1 113.8 (no result: C diff growth) | T cruzi growth-2 108.9 | T cruzi growth-3 108.7 | 3T3 cytotox inactive | NIH3T3 tox 2 inactive
C[C@@H](NC(=O)C[C@H]1CC[C@H]2[C@@H](COC[C@H](O)CN2C(=O)Nc2cccc(Cl)c2)O1)c1ccccc1	T cruzi growth-1 110 | T cruzi growth-2 105 | T cruzi growth-3 inactive | 3T3 cytotox inactive | NIH3T3 tox 2 46
CCC(=O)N1[C@H](CO)[C@@H](c2ccc(C3=CCCCC3)cc2)[C@@H]1CN(C)C(C)=O	none
C[C@@H]1CCCCO[C@H](CN(C)C(=O)NC2CCCCC2)[C@H](C)CN([C@@H](C)CO)C(=O)c2cc(NS(C)(=O)=O)ccc2O1	none (no result: C diff growth)
Cc1noc(C)c1S(=O)(=O)N(C)C[C@@H]1OCCCC[C@H](C)Oc2ccc(NS(=O)(=O)c3ccc(Cl)cc3)cc2C(=O)N([C@H](C)CO)C[C@@H]1C	T cruzi growth-1 98 | T cruzi growth-2 106 | T cruzi growth-3 inactive | 3T3 cytotox inactive | NIH3T3 tox 2 inactive
OC[C@H]1[C@@H](c2ccc(-c3ccccc3)cc2)[C@@H]2CN(CCC(F)(F)F)CCCCN12	none
C[C@H]1CN([C@@H](C)CO)S(=O)(=O)c2ccc(C3=CCCC3)cc2O[C@H]1CN(C)S(=O)(=O)c1ccc(F)cc1	T cruzi growth-1 120.9 | T cruzi growth-2 105.7 | T cruzi growth-3 inactive | 3T3 cytotox inactive | NIH3T3 tox 2 inactive
C[C@@H]1CN([C@@H](C)CO)C(=O)c2cc(NC(=O)Nc3ccc(C(F)(F)F)cc3)ccc2O[C@@H](C)CCCCO[C@H]1CN(C)S(=O)(=O)c1ccccc1	T cruzi growth-1 109 | T cruzi growth-2 103 | T cruzi growth-3 114 | 3T3 cytotox inactive | NIH3T3 tox 2 inactive
Cc1noc(C)c1NC(=O)Nc1cccc2c1O[C@@H](CN(C)Cc1ccncc1)[C@H](C)CN([C@H](C)CO)C2=O	none
O=S(=O)(c1cccs1)N1CCCCN2[C@H](CO)[C@@H](c3ccc(/C=C/c4ccccc4)cc3)[C@@H]2C1	T cruzi growth-1 97 | T cruzi growth-2 105 | T cruzi growth-3 inactive | 3T3 cytotox inactive | NIH3T3 tox 2 inactive
C[C@@H]1CN([C@H](C)CO)S(=O)(=O)c2ccc(-c3ccncc3)cc2O[C@H]1CN(C)Cc1cncnc1	T cruzi growth-1 107 | T cruzi growth-2 97 | T cruzi growth-3 inactive | 3T3 cytotox inactive | NIH3T3 tox 2 53
C[C@@H]1CN([C@H](C)CO)C(=O)c2cccc(NC(=O)C3CC3)c2O[C@H]1CN(C)Cc1ccc(C(=O)Nc2ccccc2N)cc1	T cruzi growth-1 102 | T cruzi growth-2 110 | T cruzi growth-3 inactive | 3T3 cytotox inactive | NIH3T3 tox 2 30
COc1ccc2c3c([nH]c2c1)[C@@H](CO)N(CC1CCOCC1)CC31CN(C(=O)c2ccc(F)cc2)C1	none (no result: T cruzi growth-1)
C[C@@H]1CCCCO[C@H](CN(C)C(=O)C2CCCCC2)[C@@H](C)CN([C@H](C)CO)C(=O)c2cc(NS(=O)(=O)c3ccc(Cl)cc3)ccc2O1	none
O=C(Nc1ccc2c(c1)[C@H]1C[C@H](CC(=O)N3CCCCC3)O[C@@H](CO)[C@H]1O2)C1CCC1	none (no result: C diff growth)
C[C@H]1CN([C@@H](C)CO)C(=O)c2cc(C#CCc3ccccc3)cnc2O[C@H]1CN(C)Cc1cccc(F)c1	none (no result: C diff growth)
CC(=O)N[C@@H]1CC[C@@H](CCNC(=O)C2CCCC2)O[C@@H]1CO	none (no result: T cruzi growth-1)
CNC(=O)C[C@H]1CC[C@@H]2[C@H](COC[C@@H](O)CN2Cc2ccccc2F)O1	none (no result: T cruzi growth-1)
C[C@@H]1CN([C@@H](C)CO)C(=O)c2cc(C#CCN(C)C)cnc2O[C@@H]1CN(C)Cc1cccc(F)c1	none
COc1cccc(CNC(=O)[C@@H]2[C@@H](CO)[C@@H]3Cn4c(cccc4=O)[C@H]2N3C(=O)C2CCCCC2)c1	T cruzi growth-1 96 (no result: Pf Dd2 inh) | T cruzi growth-2 inactive | T cruzi growth-3 inactive | 3T3 cytotox inactive | NIH3T3 tox 2 inactive
Cn1cnc(S(=O)(=O)N2CC[C@@H]3[C@H]2c2cc(-c4ccccc4)ccc2N[C@@H]3CO)c1	T cruzi growth-1 inconclusive | T cruzi growth-2 110 | T cruzi growth-3 inconclusive | 3T3 cytotox inactive | NIH3T3 tox 2 inactive
Cc1ccc(S(=O)(=O)N(C)C[C@H]2OCCCC[C@H](C)Oc3ccc(NS(=O)(=O)c4ccc(F)cc4)cc3C(=O)N([C@H](C)CO)C[C@@H]2C)cc1	none
O=S(=O)(N[C@H]1CC[C@H](CCn2cc(C3CC3)nn2)O[C@H]1CO)c1ccc(F)cc1	none (no result: C diff growth)
COCC(=O)Nc1ccc2c(c1)C(=O)N(C)C[C@@H](OC)[C@H](C)CN(C(=O)CC1CC1)[C@@H](C)CO2	none (no result: C diff growth)
CNC[C@H]1OCCCC[C@@H](C)Oc2ccc(NC(=O)CCCN(C)C)cc2C(=O)N([C@H](C)CO)C[C@@H]1C	none
